Measurements reported in PubChem BioAssay.
Active and inactive are the calls of the source.

What was measured:
[1] = A549 cell viability effects, profiling panel, calcein-AM fluorescence, 48 h, basal (AID 1162); conditions: higher = more signal
[2] = adipocyte viability effects, profiling panel, cell-based, 3T3-L1 adipocytes, calcein-AM fluorescence, 48 h, basal (AID 1163); conditions: 3T3-L1 adipocytes viability, higher = more signal
[3] = HepG2 cell viability effects, profiling panel, calcein-AM fluorescence, 48 h, basal (AID 1164); conditions: higher = more signal
[4] = MM1S cell viability effects, profiling panel, calcein-AM fluorescence, 48 h, basal (AID 1165); conditions: higher = more signal;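 note: viability of MM1S multiple myeloma cells under basal unstimulated conditions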
[5] = basal RPMI8226 viability, no added stimulus, profiling panel, cell-based, calcein-AM fluorescence, 48 h, PK04 Diversity Set (AID 1166); conditions: RPMI8226 myeloma viability, higher = more signal;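 note: cells grown under basal conditions without added stimulus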
[6] = basal HepG2 mitochondrial membrane potential changes, profiling panel, cell-based, JC-1 fluorescence, 24 h, 100 nL compound (AID 1167); conditions: higher = more signal
[7] = basal 3T3-L1 adipocyte mitochondrial potential changes, profiling panel, cell-based, JC-1 fluorescence, 3T3-L1 adipocytes, 24 h, 100 nL compound (AID 1168); conditions: JC-1 mitochondrial fluorescence, higher = more signal, called active from +8 up or from −8 down
[8] = basal RPMI8226 mitochondrial membrane potential changes, profiling panel, cell-based, JC-1 fluorescence, 24 h, 100 nL compound (AID 1169); conditions: RPMI8226 myeloma, JC-1 mitochondrial potential fluorescence, higher = more signal
[9] = basal MM1S mitochondrial membrane potential changes, profiling panel, cell-based, JC-1 fluorescence, 24 h, 100 nL compound (AID 1170); conditions: higher = more signal
[10] = A549 lung cancer cell viability effects, profiling panel, resazurin fluorescence, 24 h, PK04 Diversity Set (AID 1171); conditions: higher = more signal, called active from +8 up or from −8 down
Note: test concentration not given here.

| SMILES | z-score [1] | z-score [2] | z-score [3] | z-score [4] | z-score [5] | z-score [6] | z-score [7] | z-score [8] | z-score [9] | z-score [10] |
| --- | --- | --- | --- | --- | --- | --- | --- | --- | --- | --- |
| C=CC[C@@H]1C=CC(ON=C(C)C)[C@@H](CO)O1 (stereo not given in full) | 1.08 | -0.521 | 0.389 | 0.255 | -0.153 | -0.459 | -0.346 (inactive) | 0.00663 | -0.644 | -0.816 (inactive) |
| COC(=O)[C@H](C)NC(=O)CCC1CC(OC(=O)NCCc2ccc(F)cc2)CC2(CCCC(COC(=O)NCCc3ccccc3OC)O2)O1 (stereo not given in full) | -0.0621 | -0.825 | 0.308 | 0.636 | -0.285 | 0.15 | 0.766 (inactive) | 0.0549 | -0.876 | 0.0778 (inactive) |
| COc1ccc(-c2cnnc(CCCn3ccnc3-c3ccccc3)n2)cc1 | -0.98 | 1.02 | -1.28 | -1.82 | -2.55 | -1.5 | -0.876 (inactive) | -0.87 | -0.543 | -3.49 (inactive) |
| O=C1C[C@@H](O)[C@@H](O)[C@@H]2[C@@H]3C(=O)N(C4CCCCC4)C(=O)[C@@H]3CC[C@@H]12 | 0.112 | 0.0679 | 0.236 | -0.0357 | 0.313 | 0.0325 | -0.907 (inactive) | 0.0121 | -0.377 | -0.732 (inactive) |
| C=CCOCC1CN2[C@@H](CC[C@@H](C)[C@@H]2c2ccc(Br)cc2)C(=O)O1 (stereo not given in full) | 0.124 | 0.312 | 0.289 | -0.268 | -0.0306 | 0.506 | -0.809 (inactive) | -0.207 | 0.672 | 0.743 (inactive) |
| CC(CCN1CCc2nc(-c3ccccc3)c(-c3ccccc3)cc2C1)=NO[C@@H](C)c1cc(-c2c(C)cc(C)cc2C)no1 | -0.826 | 0.998 | 0.321 | -0.494 | -1.25 | 2.47 | -1.15 (inactive) | -0.535 | -1.62 | 0.235 (inactive) |
| COC(=O)[C@H](Cc1ccccc1)NC(=O)[C@@H](C)CO | -0.457 | 0.802 | -0.196 | -2.56 | -2.56 | 0.892 | -0.218 (inactive) | -0.186 | -0.209 | -0.234 (inactive) |
| CCN1C(=O)[C@H]2[C@H]3[C@H](O)[C@H](O)CC(=NO[C@H](C)c4cn([C@H](CO)Cc5ccccc5)nn4)[C@@H]3CC[C@H]2C1=O | 1.01 | -0.922 | 0.211 | -0.824 | 0.065 | -0.471 | -1.16 (inactive) | 0.271 | -0.343 | -1.13 (inactive) |
| CCOC(=O)NN=C1C[C@@H](O)[C@@H](O)[C@@H]2[C@@H]3C(=O)N(C[C@@H]4CCCO4)C(=O)[C@@H]3CC[C@H]12 | -0.0295 | 0.127 | -1.17 | -0.0085 | 0.121 | -0.686 | -0.408 (inactive) | -0.38 | -0.229 | 0.159 (inactive) |
| CCOC(=O)[C@H](Cc1ccccc1)NC(=O)CCC1CC(OC(=O)NCc2cccc3ccccc23)CC2(CCCC(COC(=O)NCCc3ccc(Cl)cc3)O2)O1 (stereo not given in full) | 0.893 | 0.595 | -0.397 | 0.248 | 0.859 | -0.114 | 0.237 (inactive) | -0.185 | -0.401 | 0.895 (inactive) |
| CC(C)[C@@H](OCc1ccccc1)[C@H](C)C=NO[C@@H](C)c1cn([C@H](CO)Cc2ccccc2)nn1 | 0.0751 | 0.143 | -0.112 | -0.265 | 0.0853 | -0.944 | -1.54 (inactive) | 0.362 | -0.318 | -0.877 (inactive) |
| CO[C@@H]1COC(=O)[C@H](COCc2ccccc2)NC(=O)CC=C[C@@H](C)[C@H](OC)COC(=O)[C@@H](C)NC(=O)CC=C[C@H]1C | 0.759 | 0.0006 | 0.56 | 0.208 | -1.54 | 0.648 | -0.828 (inactive) | 0.402 | -0.343 | 0.846 (inactive) |
| CCOC(=O)[C@H](CC(C)C)NC(=O)CCC1CC(OC(=O)NCc2ccc3c(c2)OCO3)CC2(CCCC(COC(=O)NCCOC)O2)O1 (stereo not given in full) | 0.0414 | -0.453 | -0.0998 | -0.418 | 0.457 | 0.11 | 0.65 (inactive) | 0.413 | -0.359 | 0.689 (inactive) |
| COc1ccc(COC(=O)NN=C2C[C@@H](O)[C@@H](O)[C@@H]3[C@@H]4C(=O)N(Cc5ccc6c(c5)OCO6)C(=O)[C@@H]4CC[C@H]23)cc1 | -0.0897 | -0.243 | 0.53 | 0.311 | -0.0157 | 0.301 | -0.339 (inactive) | 0.0307 | -0.825 | -0.0129 (inactive) |
| CCOC(=O)[C@H](Cc1ccccc1)NC(=O)CCC1CC(OC(=O)NCc2cccc3ccccc23)CC2(CCCC(COC(=O)NCCc3ccccc3OC)O2)O1 (stereo not given in full) | -0.111 | -0.211 | -0.521 | -0.123 | -1.39 | 0.527 | -0.177 (inactive) | -0.0487 | -0.193 | 0.737 (inactive) |
| CCN1C(=O)[C@H]2[C@H]3[C@H](O)[C@H](O)CC(=NOC(C)CN4CCCc5nc(C)c(C)cc54)[C@@H]3CC[C@H]2C1=O (stereo not given in full) | 0.355 | -0.769 | -0.283 | -1.78 | -0.99 | 0.128 | -0.886 (inactive) | 0.534 | -0.902 | -0.696 (inactive) |
| CO[C@@H]1C=CCC(=O)N[C@@H](C)C(=O)OC[C@@H](OC)[C@H](C)C=CCC(=O)OC[C@H]1C | 0.234 | 0.374 | 0.0804 | 0.316 | 0.389 | 0.589 | -0.848 (inactive) | 0.674 | 0.704 | 0.474 (inactive) |
| CCCNC(=O)OC[C@H]1O[C@H](CCON=C2c3cc(OC)ccc3O[C@H](c3cccc(OC)c3)[C@H]2O)C=C[C@@H]1Oc1ccc(OC)cc1 | 0.111 | 0.752 | -0.0825 | -0.187 | -0.572 | 1.38 | -1.49 (inactive) | 0.0694 | -0.0229 | 0.409 (inactive) |
| COc1ccc(COC(=O)NN=C2C[C@@H](O)[C@@H](O)[C@@H]3[C@@H]4C(=O)N(c5cccc(Oc6ccccc6)c5)C(=O)[C@@H]4CC[C@H]23)cc1 | -0.777 | 0.487 | -0.634 | 0.0646 | -1.2 | 0.89 | -1.78 (inactive) | 0.197 | -1.73 | 1.29 (inactive) |
| CC(=O)OC[C@H]1O[C@H](CC=NOC(C)CN2CCCCc3nc(C)c(C)cc32)C=C[C@@H]1OC(C)=O (stereo not given in full) | -0.348 | -1.19 | -0.276 | 0.0965 | -1.26 | -0.681 | -1.05 (inactive) | -0.31 | -0.182 | -0.146 (inactive) |
| O=C1[C@H]2CCn3c(=O)n(Cc4cc5c(cc4Cl)OCO5)c(=O)n3[C@H]2[C@H](O)[C@@H]2O[C@H]12 | 0.173 | -0.124 | -0.0111 | -1.72 | -0.518 | 0.039 | -0.275 (inactive) | 0.177 | -0.744 | -0.963 (inactive) |
| CCOC(=O)NN=C1C[C@@H](O)[C@@H](O)[C@@H]2[C@@H]3C(=O)N(CC)C(=O)[C@@H]3CC[C@H]12 | 0.258 | -0.588 | 0.527 | 0.464 | 0.268 | 0.987 | -0.557 (inactive) | -0.241 | -0.809 | -0.653 (inactive) |
| O=C(NCCC[N+]1=CC=NC1c1ccccc1)N1CCCc2nc(-c3ccc(Br)cc3)ccc21 (stereo not given) | 0.478 | -1.13 | -0.598 | -2.52 | -0.77 | 1.13 | -0.141 (inactive) | 0.184 | -0.404 | 0.811 (inactive) |
| COC(=O)[C@H](C)NC(=O)CCC1CC(OC(=O)NCc2ccc3c(c2)OCO3)CC2(CCCC(COC(=O)NCCCN3CCCC3=O)O2)O1 (stereo not given in full) | -0.516 | -0.232 | -1.09 | -0.375 | -0.322 | -0.815 | -0.019 (inactive) | -0.838 | 0.224 | 0.468 (inactive) |
| CCN1C(=O)[C@H]2[C@H]3[C@H](O)[C@H](O)CC(=NOC[C@@H](O)COCc4ccco4)[C@H]3CC[C@H]2C1=O | -0.199 | 0.47 | -0.0911 | 0.133 | -0.229 | -0.326 | -0.128 (inactive) | 0.545 | 0.905 | -0.45 (inactive) |
| C[C@@H]1CC[C@H]2C(=O)O[C@@H](CN=[N+]=[N-])CN2[C@H]1c1ccc(Br)cc1 | -3.8 | 0.254 | -4.54 | -3.04 | -4.07 | -2.08 | -0.62 (inactive) | -1.18 | -1.33 | -0.487 (inactive) |
| CO[C@@H]1COC(=O)[C@H](CCSC)NC(=O)CC=C[C@@H](C)COC(=O)[C@@H]2CCCN2C(=O)CC=C[C@H]1C | -0.25 | -0.094 | 0.182 | 0.105 | 0.339 | 0.754 | 0.579 (inactive) | -0.79 | 0.326 | 0.285 (inactive) |
